According to article PMC12670160, “A drug-repurposing screen of FDA- and EMA-approved drugs identifies two NF-κB inhibitors active against eumycetoma” (Journal of Antimicrobial Chemotherapy, 2025):
Structures can show the parent of a compound that is named as a salt. The campaign covered roughly 5,300 compounds. About 130 (2.5%) showed an effect of 50% or more. For the sample, strong results were picked, then their nearest neighbours and some compounds at random.

test system: M. mycetomatis strain mm55; conditions: primary screen, metabolic activity vs growth control; 96 h, 2 µM; inhibitor

| Compound | % viability |
| --- | --- |
| CCOC(=O)N1CSCC1C(=O)O (stereo not drawn) [ONC0002766, 3ethyl thiazolidine34dicarboxylate] | 97.19% |
| CO/N=C(/C(=O)NC1C(=O)N2C(C(=O)O)=C(C[N+]3(C)CCCC3)CSC12)c1csc(N)n1 (stereo not drawn) [ONC0000506, cefepime hydrochloride] | 66.95% |
| O=C1Nc2c(ccc(Cl)c2Cl)C1=NO [ONC0002536, ns309] | 65.12% |
| CCNC(=O)[C@@H]1CCCN1C(=O)[C@H](CCCNC(=N)N)NC(=O)[C@H](CC(C)C)NC(=O)[C@@H](C)NC(=O)[C@H](Cc1ccc(O)cc1)NC(=O)[C@H](CO)NC(=O)[C@H](Cc1c[nH]c2ccccc12)NC(=O)[C@H](Cc1c[nH]cn1)NC(=O)[C@@H]1CCC(=O)N1 [ONC0002202, alarelin acetate] | 212.3% |
| c1ccc2sc(N3CCN(Cc4ccc5c(c4)OCO5)CC3)nc2c1 [ONC0000161, 214piperonylpiperazinylbenzothiazole] | 77.89% |
| COc1ccc(NS(=O)(=O)c2ccc(I)cc2)cc1N1CCN(C)CC1 [ONC0001661, sb258585] | 76.38% |
| CC(=O)OCC1=C(C(=O)O)N2C(=O)[C@@H](N)[C@H]2SC1 [ONC0004514, 7aminocephalosporanic acid] | 52.68% |
| CC(=O)OC1[C@@H](N2CC[N+](C)(C)CC2)C[C@H]2[C@@H]3CC[C@H]4C[C@H](OC(C)=O)[C@@H](N5CC[N+](C)(C)CC5)C[C@]4(C)[C@H]3CC[C@]12C (stereo partly drawn) [ONC0001992, pipecuronium] | 103.5% |
| Cc1ccc(NC2=CC(=O)c3sc(C)nc3C2=O)cc1 [ONC0003545, ryuvidine] | 94.75% |
| CCO/N=C(/C(=O)N[C@@H]1C(=O)N2C(C(=O)O)=C(Sc3nc(-c4cc[n+](C)cc4)cs3)CS[C@H]12)c1nsc(NP(=O)(O)O)n1 [ONC0002991, ceftarolinefosamil] | 80.17% |
| c1ccc(-c2ccc(CNc3nc(-c4ccccn4)nnc3-c3ccccc3)cc2)cc1 [ONC0001674, ml228] | 2.835% |
| CC(=O)N[C@H]1[C@H]([C@H](O)[C@H](O)CO)OC(C(=O)O)=C[C@@H]1N=C(N)N [ONC0004525, zanamivir relenza] | 62.68% |
| CCCCCCCCCCCC1=C(O)C(=O)C=C(O)C1=O [ONC0001079, embelin] | 49.47% |
| NCC(=O)CCC(=O)O [ONC0004291, aminolevulinic acid hydrochloride] | 48.43% |
| CCOC(=O)Nc1ccc(NCc2ccc(F)cc2)nc1N.O=C(O)/C=C\C(=O)O [ONC0001304, flupirtine maleate] | 68.53% |
| COc1cccc2c1C(=O)c1c(O)c3c(c(O)c1C2=O)C[C@@](O)(C(C)=O)C[C@@H]3O[C@H]1C[C@H](N)[C@H](O)[C@H](C)O1 [ONC0001686, daunorubicin] | 72.25% |
| C[C@@H]1NC(C)(C)CO[C@@]1(O)c1cccc(Cl)c1 [ONC0001157, radafaxine hydrochloride] | 85.48% |
| O=C1c2c(O)cccc2[C@H]([C@@H]2O[C@H](CO)[C@@H](O)[C@H](O)[C@H]2O)c2cc(CO)cc(O)c21 [ONC0002367, aloin] | 94.66% |
